# Source: PubChem BioAssay (National Center for Advancing Translational Sciences (NCATS))
# Pol kappa inh = qHTS for Inhibitors of Polymerase Kappa; DNA polymerase kappa (Homo sapiens), Q9UBT6; Potency, µM (highest dose often 107 µM), for the others: top-dose activity, negative = inhibition, most hits filed as inhibitors; 400,000 tested, 0.53% active; AID 588579, 2011; purified Pol kappa, fluorescent DNA synthesis assay, 10 min; further: on the % scale 0 is the no-effect control and ±100 the full control effect
#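 Pol kappa 10 nM + cpd, 15 min RT; start w/ substrate 50 nM final; fluorescence kinetic read, 0 and 10 min. Neg ctrl: buffer, no enzyme.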
# POLB inh = qHTS Assay for Inhibitors of DNA Polymerase Beta; P06746; Pol beta primer extension/strand displacement, fluorescence kinetic; Potency, µM (titrated, usually from 114 µM), without a hit: top-dose activity change, negative = inhibition, usual class: inhibitors; 340,000 tested, 1.3% active; AID 485314, 2010; further: on the % scale 0 is the no-effect control and ±100 the full control effect
#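 Kinetic readout of DNA synthesis with strand displacement by Pol beta. Compound and 10 nM enzyme sit 15 min at room temperature; 50 nM substrate starts the reaction, read immediately and at 10 min.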
# Pol eta inh = qHTS for Inhibitors of Polymerase Eta | AID 588591, 2011 | recombinant Pol eta, fluorescent DNA replication assay | Potency, µM (top dose mostly 114 µM), without a hit: top-dose activity change, negative = inhibition, most hits filed as inhibitors | 390,000 tested, 1.2% active | DNA polymerase eta (Homo sapiens), Q9Y253; further: on the % scale 0 is the no-effect control and ±100 the full control effect
#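 Pol eta at 10 nM preincubated with compounds 15 min at room temperature; reaction started with fluorescent substrate (50 nM final) and read kinetically at 0 and 10 min.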
# FEN1 inh = qHTS Assay for the Inhibitors of Human Flap endonuclease 1 (FEN1); Recombinant FEN1 flap cleavage, fluorescence, 15 min; Potency, µM (highest dose often 114 µM), inactives show at the highest dose activity change, negative = inhibition, actives largely listed as inhibitors; 390,000 tested, 0.35% active; AID 588795, 2011; further: on the % scale 0 is the no-effect control and ±100 the full control effect; nearly all actives have a fitted effect of over 65% in size
#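 Steps: FEN1 (10 nM) dispensed; compound added by pin tool; 15 min at room temperature; substrate added to 50 nM final; reads at 0 min and 15 min; data normalized and fitted (four-parameter Hill).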
# WRN inhibitor = qHTS for Inhibitors of WRN Helicase; Bifunctional 3'-5' exonuclease/ATP-dependent helicase WRN (Homo sapiens), Q14191; WRN helicase unwinding, fluorescent forked duplex, kinetic; Potency, µM (top dose mostly 114 µM), inactives show at the top dose activity change, negative = inhibition, hits mostly inhibitors; 360,000 tested, 0.46% active; further: on the % scale 0 is the no-effect control and ±100 the full control effect; nearly all actives have a fitted effect of over 55% in size
#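 Fluorescence dequenching readout, ex 525 nm/em 598 nm, kinetic mode: forked duplex DNA (100 nM final) with adjacent fluorophore and quencher unwound by WRN (20 nM final) with 2 mM ATP. Compound preincubation 15 min, room temperature.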
# POLI inh = qHTS for Inhibitors of Polymerase Iota; Pol iota fluorescent replication assay, 10 min; 390,000 tested, 1% active; AID 588590, 2011; Potency, µM (top dose mostly 115 µM), inactives show at the highest dose activity, negative = inhibition, most hits filed as inhibitors
# Target sequence (Q9UNA4 whole entry, looked up): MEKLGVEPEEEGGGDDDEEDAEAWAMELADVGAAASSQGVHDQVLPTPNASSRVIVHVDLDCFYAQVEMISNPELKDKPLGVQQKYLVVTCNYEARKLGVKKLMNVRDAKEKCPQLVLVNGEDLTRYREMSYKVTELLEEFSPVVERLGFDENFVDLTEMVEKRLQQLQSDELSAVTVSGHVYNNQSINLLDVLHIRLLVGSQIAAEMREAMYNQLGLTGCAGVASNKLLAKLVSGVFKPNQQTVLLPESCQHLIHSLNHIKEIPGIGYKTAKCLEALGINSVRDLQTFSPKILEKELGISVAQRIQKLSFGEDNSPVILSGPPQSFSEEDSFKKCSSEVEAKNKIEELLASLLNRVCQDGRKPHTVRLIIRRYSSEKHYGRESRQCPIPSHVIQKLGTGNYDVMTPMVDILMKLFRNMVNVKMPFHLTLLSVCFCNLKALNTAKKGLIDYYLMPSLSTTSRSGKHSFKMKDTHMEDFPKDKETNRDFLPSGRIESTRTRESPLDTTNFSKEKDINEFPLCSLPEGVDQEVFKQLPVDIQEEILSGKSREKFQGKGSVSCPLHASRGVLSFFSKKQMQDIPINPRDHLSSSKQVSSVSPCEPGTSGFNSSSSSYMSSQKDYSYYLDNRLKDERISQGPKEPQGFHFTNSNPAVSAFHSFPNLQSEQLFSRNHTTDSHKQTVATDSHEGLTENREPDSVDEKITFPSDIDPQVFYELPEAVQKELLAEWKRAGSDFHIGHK
#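 Pol iota at 10 nM preincubated 15 min with compounds at room temperature; reaction started with fluorescent substrate, 50 nM final. Fluorescence read kinetically at 0 and 10 min; buffer-only wells as negative control.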
# Starred values were filed as active, the others as inactive; u = inconclusive; x = no result shown; ! = not active in a repeat; [ ] = another dose, or the depositor's remark. Compounds with a hit are over-represented: about 2.4% of the library has one in this group of screens. The call rests on the fitted dose curve; in most records, active means well fitted curve in the direction sought with a large enough effect; inconclusive means small, poorly fitted or top-dose-only effect, or another doubt; inactive means no such curve, though single readings can be large; an effect the other way counts as inactive or inconclusive. Potency means the concentration at half of the fitted maximal effect.
SMILES,Pol kappa inh,POLB inh,Pol eta inh,FEN1 inh,WRN inhibitor,POLI inh
N#Cc1ccc(S(=O)(=O)N2CCN(c3nc(-c4cccs4)nc4ccccc34)CC2)cc1,1%,x,x,10%,x,9%
COc1ccc2c(c1)Cc1sc(NC(=O)c3ccccc3)nc1-2,-11%,7%,16%,-14%,4%,16µM*
CC(=O)Nc1ccn(C2OC(C(COC(C)=O)NC(=O)C(Cc3ccccc3)NC(=O)OC(C)(C)C)C(OC(C)=O)C2OC(C)=O)c(=O)n1 (configuration not stated),-3%,x,x,-5%,x,11%
CN(Cc1ccco1)c1ccnc(-c2cccnc2)n1,25µM*,x,x,x,x,x
COc1ccc(-c2nc3cnc(N4CCOCC4)nc3n(CCc3ccccc3)c2=O)cc1,-3%[60.1 µM],x,x,x,x,x
CCn1nc(C)c2c(-c3ccccc3)cc(=O)n(C(C)C(=O)NCCC(C)C)c21 (configuration not stated),-17%,1%,-11%,-22%,x,-5%
CC(C)Sc1oc(-c2ccco2)nc1S(=O)(=O)c1ccc(F)cc1,u,28µM*,71µM*,-18%,u,u
COc1cc2nc(C#N)nc(N)c2cc1OC,u,x,x,3%,x,u
CCc1ccc(NCc2cc3ccc(OC)cc3n(CC(=O)Nc3ccccc3OC)c2=O)cc1,5%,18%,-15%,-8%,x,28%
COc1cc(/C=N/NC(=O)c2cccnc2)ccc1OCC(=O)Nc1ccc(C)cc1,u,13µM*,u,-2%,-4%,u
Nc1c(-c2nc(-c3ccccc3)no2)nnn1CC(=O)Nc1cccc(F)c1,-3%,14µM*,-26%,3%,x,11%
N#C/C(=C(/O)CCl)c1nc(-c2ccccc2)cs1,-15%,u,40µM*,-6%,-18%,u
O=C1NC(=S)SC1=Cc1ccccc1Cl,-12%,x,-2%,-9%,-34%,u
Cc1c(NS(=O)(=O)c2cccc(C(=O)NCc3ccc(Cl)cc3)c2)c(=O)n(-c2ccccc2)n1C,-11%,u,-2%,-8%,-2%,15%
CCOC(=O)C1OC1C(=O)NC(CC(C)C)C(=O)NCCC(C)C (configuration not stated),3%[19.4 µM],x,x,x,x,x
CC(C)C(C)N(Cc1cccc(C(=O)O)c1)C(=O)c1ccc2ccccc2n1 (configuration not stated),-16%,x,-12%,18%,8%,22µM*
CCOC(=O)c1cc(S(=O)(=O)N2CCN(c3ccc(F)cc3)CC2)[nH]n1,-2%[60.1 µM],1%,-10%,0%,x,-4%
O=C1N/C(=C\c2ccc(O)cc2)C(=O)c2ccccc21,-17%,2%,25µM*,-15%,u,20µM*
O=c1cc(-c2ccc(O)cc2)oc2cc(O)cc(O)c12,20µM*!,-12%[57.1 µM],u,u,-7%,u
O=c1c(O)c(-c2ccc(O)c(O)c2)oc2ccccc12,0.35µM*,x,x,x,x,x
C#CCOCCOCCOCCNc1nc(N2CCN(C(=O)Cn3cc(CCCN=C(N)N)nn3)CC2)nc(N2CCN(C(=O)[C@H]([C@@H](C)CC)n3cc(CCC(=O)O)nn3)CC2)n1,1%,-1%,3%,2%,12%,89µM*
Cc1cc(O)c(C(C)C)cc1N=Cc1ccccc1[N+](=O)[O-],-6%,x,-23%,-17%,-22%,20µM*
CCOc1cccc(=O)c2c(C)n(Cc3ccccc3)c(C)c12,-10%,u,-20%,18%,2%,29%
O=C(Nc1cccc(-c2nc3cccnc3s2)c1)c1cccnc1Cl,-3%,2%,2%,-4%,11%,17%
O=c1nc(SCc2c(F)cccc2Cl)nc(-c2ccc(Cl)cc2)[nH]1,-1%,3%,89µM*,-22%,7%[11.6 µM],25%
SMILES,Pol kappa inh,POLB inh,Pol eta inh,FEN1 inh,WRN inhibitor,POLI inh
Cc1c(NS(=O)(=O)c2cccc(C(=O)NCc3ccco3)c2)c(=O)n(-c2ccccc2)n1C,-36%,x,u,u,u,35µM*
O=C(CCc1nc2ccccc2c(=O)[nH]1)NCC(=O)Nc1ccc(F)c(F)c1,-11%,x,-7%,1%,2%,27%
Cc1cc2c(n1-c1ccc(C(=O)O)cc1)CCCCC2,x,2.5µM*,x,x,x,x
Cc1cccc(NS(=O)(=O)c2cc(C(=O)NCc3ccccn3)ccc2C)c1,-14%,-19%,-22%,1%,-4%,30%
O=C(OCC(=O)N1CCOCC1)c1ccc2c(c1)OCCO2,8%,11%,-13%,6%,11%,3%
N[C@@H](Cc1cc(-c2ccc(Cl)cc2Cl)cc(CP(=O)(O)O)c1O)C(=O)O,1.8µM*,x,x,x,x,x
CCC1=C[C@@H]2CN(C1)Cc1c([nH]c3ccccc13)[C@@](C(=O)OC)(c1cc3c(cc1OC)N(C)[C@H]1[C@@](O)(C(=O)OC)[C@H](OC(C)=O)[C@]4(CC)C=CCN5CC[C@]31[C@@H]54)C2,9%[60.1 µM],x,x,-26%,x,-6%
Cc1cc(C)cc(NC(=O)Cn2c(=O)n(C(C)C)c(=O)c3oc4ccccc4c32)c1,2%,30%,18%,-8%,x,40%
CC1=CC(=O)C=C/C1=C(/c1ccc(O)cc1C)c1ccccc1S(=O)(=O)O,0%,x,1%,14%,-13%,-10%
Cc1ccc(-n2c(Cc3cccn3C)nnc2SCC(=O)NCc2ccc3c(c2)OCO3)cc1,-36%,8.9µM*,-6%,-4%,-4%[11.6 µM],u
COc1ccc(S(=O)(=O)Nc2cccc3ccccc23)cc1,-14%,x,x,-3%,x,28%
CCOC(=O)/C(N=Nc1sc(C(=O)OCC)c(C)c1C(=O)OCC)=C(\C)O,x,1%,x,x,x,x
Nc1cc([N+](=O)[O-])cc(N)c1N,-25%,x,x,-16%,x,46%
Cc1ccc(Nc2c([N+](=O)[O-])ccc3nonc23)c(C)c1,-16%,8%,-25%,12%,-5%,5%
CCn1ccc2cc(S(=O)(=O)N3CCCN(C(=O)NCC(=O)OC)CC3)ccc21,-2%[60.1 µM],11%,-11%,0%,x,-2%
CCC(C)Sc1nc2c(c(=O)[nH]1)C(c1cccs1)C1=C(CCCC1=O)N2 (configuration not stated),-42%,25µM*,u,3%,-22%[57.1 µM],u
O=C(N/N=C/c1cccc(Br)c1)c1ccc(Br)cc1,-21%,10µM*,-5%,-22%,-22%,u
CC[N+]1(C)CCC(O)(/C=C/c2ccccc2)C(C(=O)/C=C/c2ccccc2)C1 (configuration not stated),-2%,x,u,-3%,11µM*,u
COc1cccc(N2[C@@H](CC(C)=O)c3ccc(/C=C/C(C)=O)cc3S2(=O)=O)c1,-4%,x,u,-5%,-16%,20µM*
